Source: PubChem BioAssay (Tox21)
Records with an inconclusive call do not appear. Calls of active or inactive are those of the source. Unless noted, the call rests on the fitted dose curve.

How the values were obtained:
[1] = Nuclear factor erythroid 2-related factor 2/antioxidant responsive element (Nrf2/ARE) small molecule agonists: qHTS cell viability counter screen in human keratinocytes (AID 1919968; active means well fitted curve in the direction sought with a large enough effect in the repeat runs; an effect the other way counts as inactive or inconclusive; further: nearly all actives have a fitted effect of over 55% in size)
Procedure, shortened: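 Stably transfected HaCaT (KeratinoSens), 1,500/well. Test agents in DMSO were applied for 23 h, 37 C/5% CO2. CellTiter-Fluor was incubated 1 h before the fluorescence read.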

[2] = Nuclear factor erythroid 2-related factor 2/antioxidant responsive element (Nrf2/ARE) small molecule agonists: luciferase reporter gene qHTS assay in human keratinocytes (AID 1919969); further: nearly all actives have a fitted effect of over 35% in size
[3] = molecular target: Gonadotropin-releasing hormone receptor (Homo sapiens) (UniProt P30968); assay: Human gonadotropin-releasing hormone receptor (GnRHR) small molecule agonists, calcium flux assay in GnRHR-HEK293 cells (AID 1920063); further: nearly all actives have a fitted effect of over 35% in size
Gonadotropin-releasing hormone receptor (Homo sapiens), sequence (P30968 whole entry, looked up): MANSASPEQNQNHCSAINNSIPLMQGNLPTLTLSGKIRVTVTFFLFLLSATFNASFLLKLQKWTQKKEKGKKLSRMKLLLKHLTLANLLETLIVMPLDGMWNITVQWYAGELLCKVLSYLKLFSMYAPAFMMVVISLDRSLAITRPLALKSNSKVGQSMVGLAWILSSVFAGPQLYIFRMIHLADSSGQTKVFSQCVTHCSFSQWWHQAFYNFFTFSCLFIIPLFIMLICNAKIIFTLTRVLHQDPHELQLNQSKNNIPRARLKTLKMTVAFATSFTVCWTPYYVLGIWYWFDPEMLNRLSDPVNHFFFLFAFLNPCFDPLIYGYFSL
Procedure, shortened: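 Stable human GnRHR HEK293 line. 18 h plating, then calcium dye for 1 h at 37 C. Agonist-mode compound addition from DMSO stocks; fluorescence monitored 3 min.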

[4] = molecular target: KiSS-1 receptor (Homo sapiens) (UniProt Q969F8); assay: Human kisspeptin (KISS1R) small molecule agonists, calcium flux assay in KISS1R-HEK293 cells (AID 1920064; active means well fitted curve in the direction sought with a large enough effect in the repeat runs; an effect the other way counts as inactive or inconclusive)
KiSS-1 receptor (Homo sapiens), sequence (Q969F8 whole entry, looked up): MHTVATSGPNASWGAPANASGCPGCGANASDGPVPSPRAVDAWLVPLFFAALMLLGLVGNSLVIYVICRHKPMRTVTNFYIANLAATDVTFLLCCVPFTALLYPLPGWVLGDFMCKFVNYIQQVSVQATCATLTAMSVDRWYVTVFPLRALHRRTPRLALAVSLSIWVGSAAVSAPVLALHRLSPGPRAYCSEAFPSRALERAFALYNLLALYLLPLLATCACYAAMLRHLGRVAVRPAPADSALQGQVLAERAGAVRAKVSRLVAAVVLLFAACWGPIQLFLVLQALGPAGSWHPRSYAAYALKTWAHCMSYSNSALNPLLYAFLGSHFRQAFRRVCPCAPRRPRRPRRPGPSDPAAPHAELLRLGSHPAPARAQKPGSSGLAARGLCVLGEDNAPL
Procedure, shortened: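 After overnight (18 h) culture at 37 C/5% CO2, human KISS1R-HEK293 cells received calcium dye for 1 h, then test compound; emission at 540 nm (excitation 480 nm) was tracked for 3 min.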

[5] = G protein-coupled receptor (GPCR) small molecule agonists, calcium flux assay: HEK293 wild type cell line counter screen (AID 1920065)
Procedure, shortened: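 Following 18 h incubation at 37 C/5% CO2, plates got calcium dye for 1 h; compounds, ATP or DMSO were then pinned in and fluorescence followed kinetically (480/540 nm).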

[6] = p53 small molecule agonists, cell-based qHTS assay with human liver microsomes: qHTS cell viability counter screen (AID 1963579); further: nearly all actives have a fitted effect of over 45% in size
Procedure, shortened: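 Metabolically activated exposure: compounds, human liver microsomes and NADPH (0.5 mg/mL final apiece) were added to p53RE-bla cells seeded 5 h earlier, left 16 h at 37 C, and then assessed for viability by CellTiter-Glo luminescence.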

[7] = p53 small molecule agonists, cell-based qHTS assay with rat liver microsomes: qHTS cell viability counter screen (AID 1963580); further: nearly all actives have a fitted effect of over 45% in size
Procedure, shortened: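 Cytotoxicity counter screen: intracellular ATP measured by CellTiter-Glo luminescence in the same wells as the beta-lactamase reporter read, on HCT-116 p53RE-bla cells exposed 16 h at 37 C to compounds with rat liver microsomes and NADPH, each 0.5 mg/mL final.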

[8] = molecular target: 5-hydroxytryptamine receptor 2A (Homo sapiens) (UniProt P28223); assay: 5-hydroxytryptamine receptor 2A (HTR2A) small molecule antagonists, cell-based qHTS assay (AID 1963586); further: nearly all actives have a fitted effect of over 45% in size
5-hydroxytryptamine receptor 2A (Homo sapiens), sequence (P28223 whole entry, looked up): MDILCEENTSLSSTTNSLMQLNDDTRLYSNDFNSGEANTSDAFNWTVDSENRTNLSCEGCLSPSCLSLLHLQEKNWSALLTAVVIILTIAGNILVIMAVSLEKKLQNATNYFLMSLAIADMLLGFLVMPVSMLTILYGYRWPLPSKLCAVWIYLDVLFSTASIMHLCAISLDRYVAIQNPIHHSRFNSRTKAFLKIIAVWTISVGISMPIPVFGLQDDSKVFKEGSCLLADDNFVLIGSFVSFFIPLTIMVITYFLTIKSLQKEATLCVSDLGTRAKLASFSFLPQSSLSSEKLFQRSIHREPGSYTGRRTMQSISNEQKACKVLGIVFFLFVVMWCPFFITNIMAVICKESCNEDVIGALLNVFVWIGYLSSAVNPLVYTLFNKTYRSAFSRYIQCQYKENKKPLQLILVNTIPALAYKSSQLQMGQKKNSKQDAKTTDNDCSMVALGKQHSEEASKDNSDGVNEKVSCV
Procedure, shortened: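 CHO cells stably expressing human HTR2A were plated for 18 h at 37 C, then loaded with calcium dye for 1 h. Compounds were preincubated 5 min at room temperature before DOI (4 nM solution) was added. Kinetic fluorescence was read for 3 min.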

[9] = molecular target: 5-hydroxytryptamine receptor 2A (Homo sapiens) (UniProt P28223); assay: 5-hydroxytryptamine receptor 2A (HTR2A) small molecule agonists, cell-based qHTS assay (AID 1963587); further: nearly all actives have a fitted effect of over 30% in size
Procedure, shortened: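 CHO cells stably expressing human HTR2A, plated 18 h, loaded with calcium dye 1 h at 37 C. Agonist mode: compounds added and intracellular calcium fluorescence recorded kinetically for 2 min at 1 sec intervals.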

[10] = molecular target: Muscarinic acetylcholine receptor M1 (Homo sapiens) (UniProt P11229); assay: Cholinergic receptor muscarinic 1 (CHRM1) small molecule antagonists, cell-based qHTS assay (AID 1963588); further: nearly all actives have a fitted effect of over 40% in size
Muscarinic acetylcholine receptor M1 (Homo sapiens), sequence (P11229 whole entry, looked up): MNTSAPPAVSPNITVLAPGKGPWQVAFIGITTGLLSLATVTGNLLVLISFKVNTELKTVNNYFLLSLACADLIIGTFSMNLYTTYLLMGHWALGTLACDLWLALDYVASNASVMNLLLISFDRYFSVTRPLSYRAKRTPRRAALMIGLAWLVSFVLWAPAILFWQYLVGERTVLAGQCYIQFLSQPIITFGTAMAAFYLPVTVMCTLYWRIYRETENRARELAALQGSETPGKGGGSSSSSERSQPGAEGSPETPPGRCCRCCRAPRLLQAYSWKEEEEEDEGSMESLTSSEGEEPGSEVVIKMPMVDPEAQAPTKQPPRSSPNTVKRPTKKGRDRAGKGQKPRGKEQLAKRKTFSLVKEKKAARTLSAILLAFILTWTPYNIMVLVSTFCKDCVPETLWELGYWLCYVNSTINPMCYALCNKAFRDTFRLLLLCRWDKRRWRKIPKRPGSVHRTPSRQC
Procedure, shortened: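 Compounds were tested at 15 concentrations in three independent runs. Dye-loaded CHRM1-CHO cells were exposed 5 min at room temperature before stimulation by acetylcholine added at 50nM. Intracellular calcium was read kinetically on FDSS for 3 min.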

[11] = molecular target: Muscarinic acetylcholine receptor M1 (Homo sapiens) (UniProt P11229); assay: Cholinergic receptor muscarinic 1 (CHRM1) small molecule agonists, cell-based qHTS assay (AID 1963589); further: nearly all actives have a fitted effect of over 35% in size
Procedure, shortened: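 Kinetic fluorescence (1 s intervals) of calcium-sensitive dye in human M1 CHO cells after compound addition; cells pre-incubated 18 h at 37 C/5% CO2 and dye-loaded 1 h.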

[12] = cAMP Responsive Elements (CRE) small molecule agonists, cell-based qHTS assay (AID 1963590)
Procedure, shortened: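 Test agents in DMSO were incubated 3 h at 37 C/5% CO2 with CRE-bla HEK 293T cells seeded 18 h earlier; LiveBLAzer B/G FRET substrate was added and read after 2 h at room temperature.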

[13] = cAMP Responsive Elements (CRE) small molecule antagonists, cell-based qHTS assay (AID 1963591; active means well fitted inhibition curve with a large enough effect in the signal ratio in the repeat runs, not every such curve was filed as active; the % refers to the signal ratio)
Procedure, shortened: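 Reporter line CRE-bla HEK 293T in dialyzed-FBS DMEM; cells preincubated 18 h, treated 3 h with compound plus NKH477 (0.25 uM final); LiveBLAzer FRET, 2 h RT.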

[14] = molecular target: Beta-2 adrenergic receptor (Homo sapiens) (UniProt P07550); assay: Adrenergic beta2 receptor (ADRB2) small molecule antagonists, cell-based qHTS assay (AID 1963592); further: series mostly up to about 92 µM; nearly all actives have a fitted effect of over 50% in size
Beta-2 adrenergic receptor (Homo sapiens), sequence (P07550 whole entry, looked up): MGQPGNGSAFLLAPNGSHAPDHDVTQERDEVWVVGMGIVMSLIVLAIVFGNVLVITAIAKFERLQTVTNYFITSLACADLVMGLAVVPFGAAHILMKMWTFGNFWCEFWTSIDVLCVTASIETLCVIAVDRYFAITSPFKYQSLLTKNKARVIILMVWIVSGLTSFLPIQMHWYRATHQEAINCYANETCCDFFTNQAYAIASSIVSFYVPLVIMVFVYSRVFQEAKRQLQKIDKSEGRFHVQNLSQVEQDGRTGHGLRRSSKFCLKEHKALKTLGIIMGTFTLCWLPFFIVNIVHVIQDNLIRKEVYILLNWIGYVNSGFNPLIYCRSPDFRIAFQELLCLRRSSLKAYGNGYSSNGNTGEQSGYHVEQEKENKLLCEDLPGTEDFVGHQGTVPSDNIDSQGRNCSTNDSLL
Procedure, shortened: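 Assay format: CHO-ADRB2 cells, 18-20hr seeding at 37C/5% CO2, then compound plus 1nM isoproterenol agonist mix for 0.5hr RT. Homogeneous time-resolved fluorescence cAMP detection after 1hr, expressed as 665/615 nm ratio.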

[15] = molecular target: Beta-2 adrenergic receptor (Homo sapiens) (UniProt P07550); assay: Adrenergic beta2 receptor (ADRB2) small molecule agonists, cell-based qHTS assay (AID 1963593);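 further: CHO cells stably overexpressing human ADRB2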
Procedure, shortened: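 CHO cells stably over-expressing ADRB2 were plated overnight at 37C, then dosed with compounds plus a stimulation mix containing 100uM IBMX and 25uM Ro-20-1724 for 0.5hr at room temperature. cAMP was measured by HTRF competition, 1hr.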

[16] = molecular target: D(2) dopamine receptor (Homo sapiens) (UniProt P14416); assay: Dopamine D2 receptor (DRD2) small molecule antagonists, cell-based qHTS assay (AID 1963595; active means well fitted inhibition curve with a large enough effect in the signal ratio in the repeat runs, with a control signal flat; the % refers to the signal ratio)
D(2) dopamine receptor (Homo sapiens), sequence (P14416 whole entry, looked up): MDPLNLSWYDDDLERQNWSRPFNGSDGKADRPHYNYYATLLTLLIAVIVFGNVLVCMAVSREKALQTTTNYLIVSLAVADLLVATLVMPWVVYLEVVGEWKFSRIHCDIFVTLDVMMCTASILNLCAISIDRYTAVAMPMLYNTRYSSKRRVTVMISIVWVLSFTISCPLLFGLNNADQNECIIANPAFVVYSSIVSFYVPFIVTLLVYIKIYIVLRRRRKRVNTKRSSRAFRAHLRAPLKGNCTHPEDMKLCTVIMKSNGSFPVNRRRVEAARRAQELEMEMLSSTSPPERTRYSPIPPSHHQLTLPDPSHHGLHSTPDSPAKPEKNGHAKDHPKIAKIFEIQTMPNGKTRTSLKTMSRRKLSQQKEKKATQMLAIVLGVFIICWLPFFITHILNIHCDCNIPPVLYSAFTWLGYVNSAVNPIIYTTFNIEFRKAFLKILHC
Procedure, shortened: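 Cells were plated and grown for 24 h at 37 °C. Ro20-1724 (0.1 mM final) went in first, then compound for 10 min. NKH477 (200 nM) with quinpirole (12 nM) followed for 30 min at RT, then HTRF detection reagents for 1 h.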

[17] = p53 small molecule agonists, cell-based qHTS assay: qHTS cell viability counter screen (AID 1963581); further: nearly all actives have a fitted effect of over 45% in size
Procedure, shortened: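 qHTS counter screen: 16 h compound exposure at 37 C of p53RE-bla HCT-116 cells (4,000 per well, seeded 5 h prior), cell viability by ATP luminescence.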

[18] = molecular target: D(2) dopamine receptor (Homo sapiens) (UniProt P14416); assay: Dopamine D2 receptor (DRD2) small molecule agonists, cell-based qHTS assay (AID 1963594); further: nearly all actives have a fitted effect of over 35% in size
Procedure, shortened: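 HEK293 cells stably expressing human DRD2, pre-treated with PDE inhibitor Ro20-1724 (0.1 mM final) and compound 10 min at room temperature, then stimulated with NKH477 (200nM […]) for 30 min. cAMP read by HTRF (665/620 nm).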

Measured: Potency

C#CC(O)C(CC)CCCC (stereo unspecified)
inactive: [1] | [2] | [3] | [4] | [5] | [6] | [7] | [8] | [9] | [10] | [11] | [12] | [13] | [14] | [15] | [16]

CC(=O)OCC(=O)[C@@]12OC(C)(C)O[C@@H]1C[C@H]1[C@@H]3C[C@H](F)C4=CC(=O)C=C[C@]4(C)[C@@]3(F)[C@@H](O)C[C@@]12C
inactive: [1] | [2] | [3] | [4] | [5] | [6] | [7] | [17] | [14] | [18] | [16]

CNc1ncnc2nc[nH]c12
inactive: [1] | [2] | [3] | [4] | [5] | [6] | [7] | [8] | [9] | [10] | [11] | [12] | [13] | [14] | [15] | [18] | [16]

O=C(O)CO
inactive: [1] | [2] | [3] | [4] | [5] | [6] | [7] | [17] | [12] | [14] | [16]

CCCCOc1ccc(CC(=O)NO)cc1
inactive: [1] | [2] | [3] | [4] | [5] | [6] | [7] | [8] | [9] | [10] | [11] | [12] | [13] | [14] | [15] | [18]

Cc1c(F)c(N2CCNC(C)C2)cc2c1c(=O)c(C(=O)O)cn2C1CC1 (stereo unspecified)
inactive: [1] | [2] | [3] | [4] | [5] | [6] | [7] | [17] | [14] | [15] | [18] | [16]

CC[C@H]1OC(=O)[C@H](C)[C@@H](O[C@H]2C[C@@](C)(OC)[C@@H](O)[C@H](C)O2)[C@H](C)[C@@H](O[C@@H]2O[C@H](C)C[C@H](N(C)C)[C@H]2O)[C@](C)(O)C[C@@H](C)/C(=N\OCOCCOC)[C@H](C)[C@@H](O)[C@]1(C)O
inactive: [1] | [2] | [3] | [4] | [5] | [6] | [7] | [17] | [12] | [14] | [18] | [16]

O=C1CCC(=O)N1Cl
inactive: [1] | [2] | [3] | [4] | [5] | [6] | [7] | [8] | [9] | [10] | [11] | [12] | [14] | [18] | [16]

C=C(C)CS(=O)(=O)O
inactive: [1] | [2] | [3] | [4] | [5] | [6] | [7] | [8] | [9] | [10] | [11] | [12] | [13] | [14] | [18] | [16]
